Inconclusive results are not listed. The source made the active and inactive calls. Unless noted, the call rests on the fitted dose curve; in most records, active means well fitted curve in the direction sought with a large enough effect; inconclusive means small, poorly fitted or top-dose-only effect, or another doubt; inactive means no such curve, though single readings can be large; an effect the other way counts as inactive or inconclusive.
Assays:
[1] = molecular target: Glucocorticoid receptor (Homo sapiens) (UniProt P04150); assay: qHTS assay for small molecule agonists of glucocorticoid receptor signaling (AID 588532; active means well fitted curve in the direction sought with a large enough effect in the signal ratio, with a control signal flat; the % refers to the signal ratio;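 further: 100% = dexamethasone at 0.1 µM and 0% = DMSO only wells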); conditions: HeLa MMTV-bla, beta-lactamase ratio, agonist, 18 h; stronger effect = higher value; percent of dexamethasone control, DMSO zero
Outline: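 Stimulation of a glucocorticoid response element-driven beta-lactamase gene was measured in HeLa cells. Responses were scaled between DMSO basal and 0.1 uM dexamethasone, then fitted for half-maximal stimulation.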

[2] = qHTS assay for small molecule antagonists of peroxisome proliferator-activated receptor delta signaling (AID 588535); conditions: HEK293T PPARd-UAS-bla, beta-lactamase FRET ratio, 18 h; 460 nm channel;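 further: cells co-treated with a PPAR-delta agonist as stimulator during compound exposure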
Outline: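 Reporter: UAS-bla under PPAR-delta response element, HEK293T host. Medium: 2% charcoal/dextran FBS. Dosing: titration, 18 hrs, 37 C. Detection: CCF4, 2 hrs RT, 405 ex/460 and 530 em.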

[3] = molecular target: Peroxisome proliferator-activated receptor gamma (Homo sapiens) (UniProt P37231); assay: qHTS assay for small molecule agonists of peroxisome proliferator-activated receptor gamma signaling (AID 588536; active means well fitted curve in the direction sought with a large enough effect in the signal ratio, with a control signal flat, not every such curve was filed as active; the % refers to the signal ratio;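 further: 0% = DMSO basal wells and 100% = rosiglitazone at 2 µM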); conditions: HEK293 PPARg-UAS-bla, beta-lactamase ratio, 16 h, percent of rosiglitazone response, DMSO as zero; series mostly up to 76.7 µM
Outline: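 PPAR-gamma-UAS-bla HEK293 cells in medium with 1% charcoal/dextran-treated FBS were exposed to compounds for 16 h at 37 C. Beta-lactamase activity was read with CCF4 substrate (405 nm excitation, 460/530 nm emission).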

[4] = qHTS assay for small molecule agonists of retinoid X receptor alpha signaling (AID 588544; calls by dose curve;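 on activation: 0% = DMSO basal wells and 100% = reference agonist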); conditions: HEK293T RXRa-UAS-bla, beta-lactamase reporter, 18 h; 530 nm emission
[5] = molecular target: Retinoic acid receptor RXR-alpha (Homo sapiens) (UniProt P19793); assay: as above; conditions: HEK293T RXRa-UAS-bla, beta-lactamase reporter, 18 h; series mostly up to 76.7 µM
[6] = molecular target: Thyroid hormone receptor beta (Homo sapiens) (UniProt P10828); assay: qHTS assay for small molecule agonists of thyroid hormone receptor beta signaling (AID 588545; calls by dose curve); conditions: TR-UAS-bla GripTite HEK 293, beta-lactamase ratio, agonist mode, 18 h; series mostly up to 76.7 µM
Outline: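 Cells (2500/well) were seeded, incubated 4 hrs at 37 C, dosed with a compound series, incubated 18 hrs, loaded with CCF4 dye for 2 hrs at RT, then read for fluorescence. Data were scaled between DMSO (0%) and 10 nM T3 (100%).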

[7] = qHTS assay for small molecule antagonists of retinoid X receptor alpha signaling (AID 588546; active means well fitted inhibition curve with a large enough effect in the signal ratio, with a control signal flat, not every such curve was filed as active; the % refers to the signal ratio;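 further: cells stimulated with 9-cis-retinoic acid as agonist; on the % scale 0 is the no-effect control and ±100 the full control effect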); conditions: HEK293T RXRa-UAS-bla, beta-lactamase ratio, antagonist mode; measured here: W530 green channel, cytotoxicity proxy
Outline: (§1)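 Beta-lactamase reporter inhibition, read as CCF4 fluorescence ratio (ex 405, em 460/530 nm) after 2 h at RT. HEK293T UAS-bla cells, 2500/well, were stimulated with 9-cis-RA at 500 or 100 nM final alongside test compound for 18 h at 37 C.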

[8] = molecular target: Retinoic acid receptor RXR-alpha (Homo sapiens) (UniProt P19793); assay: as above; conditions: HEK293T RXRa-UAS-bla, beta-lactamase ratio, antagonist mode
Outline: as §1

[9] = molecular target: Thyroid hormone receptor beta (Homo sapiens) (UniProt P10828); assay: qHTS assay for small molecule antagonists of thyroid hormone receptor beta signaling (AID 588547; active means well fitted inhibition curve with a large enough effect in the signal ratio, with a control signal flat, not every such curve was filed as active; the % refers to the signal ratio;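 further: cells stimulated with 0.4 nM T3 agonist during compound exposure; on the % scale 0 is the no-effect control and ±100 the full control effect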); conditions: TR-UAS-bla HEK293, beta-lactamase ratio, antagonist mode, 18 h
Outline: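 TR-UAS-bla GripTite HEK293 cells in 2% charcoal/dextran FBS medium were preincubated 4 h at 37 C, given compound (0.59 nM to 92 uM) plus 0.4 nM T3 (final) for 18 h, then CCF4 for 2 h at RT; Hill fit gave IC50.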

[10] = qHTS assay for small molecule activators of the p53 signaling pathway (AID 651743; active means well fitted activation curve with a large enough effect in the signal ratio, not every such curve was filed as active; the % refers to the signal ratio; further: % of control where 0% means no effect); conditions: HCT-116 p53RE-bla, beta-lactamase FRET ratio, 16 h; activation: stronger effect = higher value
Outline: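 Cell-based beta-lactamase reporter (p53 response elements, HCT-116 background). After a 5-hour preincubation, cells received compound for 16 hours at 37 C; substrate development ran 2 hours at room temperature.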

[11] = qHTS assay for small molecule activators of the nuclear factor-kappa B (NF-kB) signaling pathway (AID 651749; active means well fitted activation curve with a large enough effect in the signal ratio; the % refers to the signal ratio; further: % of control where 0% means no effect); conditions: NF-kB-bla ME-180 cells, beta-lactamase FRET ratio, 16 h; activation: stronger effect = higher value
Outline: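 Screening used 2,000 ME-180 reporter cells per well exposed to pinned compound (23 nL) or DMSO; after 16 hr at 37C, beta-lactamase expression under NF-kB control was assessed through FRET.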

[12] = qHTS assay for environmental chemicals that activate the Aryl hydrocarbon Receptor (AhR) signaling pathway (AID 651777); conditions: 1A2-DRE human hepatoma cells, luciferase, 24 h; activation: stronger effect = higher value; further: % of control where 0% means no effect; nearly all actives have a fitted effect of over 15% in size
Outline: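 Quantitative HTS in stably transfected human liver-derived cells whose luciferase gene sits downstream of the CYP1A2 promoter and dioxin response element. After 24 hr exposure at 37 C, One-Glo luminescence was measured.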

[13] = molecular target: Peroxisome proliferator-activated receptor alpha (Homo sapiens) (UniProt Q07869); assay: qHTS assay for small molecule agonists of the peroxisome proliferator-activated receptor alpha (PPARalpha) signaling pathway (AID 651778); conditions: PathHunter PPARalpha complementation, chemiluminescence, 6 h; max response: stronger effect = higher value; further: % of control where 0% means no effect
Outline: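 Cells plated at 2,000/well and held overnight at 37 C, 5% CO2, then compound added by pin tool for 6 hr; after PathHunter detection reagent and 60 min at room temperature, chemiluminescence from enzyme complementation was read.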

[14] = qHTS assay for small molecule agonists of the antioxidant response element (ARE) signaling pathway measured by Nrf2-dependant transcriptional activity (AID 720636; active means well fitted curve in the direction sought with a large enough effect in the repeat runs; an effect the other way counts as inactive or inconclusive; further: % of control where 0% means no effect); conditions: ARE-luc HepG2, Nrf2 luciferase reporter, 16 h; series mostly up to 92.4 µM
Outline: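 Quantitative HTS format in HepG2 cells stably expressing an ARE-luciferase reporter; 16 hr compound treatment at 37 C, luciferase signal detected with ONE-Glo.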

[15] = qHTS assay for small molecule agonists of the antioxidant response element (ARE) signaling pathway measured by Nrf2-dependant transcriptional activity - cell viability counter screen (AID 720653; active means well fitted curve in the direction sought with a large enough effect in the repeat runs; an effect the other way counts as inactive or inconclusive; further: on the % scale 0 is the no-effect control and ±100 the full control effect); conditions: ARE-bla HepG2 viability, CellTiter-Glo ATP luminescence, 16 h; max response: stronger effect = lower value
Outline: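 ARE-bla HepG2 cells (2,000/well) rested 5 hrs at 37C/5% CO2, then exposed to compounds in DMSO for 16 hrs. Viability was read in the same wells as intracellular ATP by luminescence, 30 min at room temperature after reagent addition.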

[16] = qHTS assay for cell viability of HEK293 cells (AID 743288); conditions: ATP luminescence (CellTiter-Glo), 18 h; max response: stronger effect = lower value; further: on the % scale 0 is the no-effect control and ±100 the full control effect; nearly all actives have a fitted effect of over 50% in size
Outline: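 Total intracellular ATP, measured with a luciferase-coupled reagent, indicates the number of viable HEK293 cells. Exposure to test chemicals lasts 18 h at 37 C in 1,536-well format at 2,000 cells/well.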

[17] = qHTS assay for cell viability of the p53RE-bla HCT-116 cell line (AID 743292); conditions: p53RE-bla HCT-116 viability, ATP luminescence, 16 h; series mostly up to 95 µM; further: on the % scale 0 is the no-effect control and ±100 the full control effect; nearly all actives have a fitted effect of over 55% in size
Outline: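 Viability of compound-treated p53RE-bla HCT-116 cells is taken from ATP-dependent luciferase luminescence. Treatment lasts 16 h at 37 C after a 5 h settling period; detection follows 30 min at room temperature.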

[18] = molecular target: Nuclear receptor subfamily 1 group I member 2 (Rattus norvegicus) (UniProt Q9R1A7); assay: qHTS assay for small molecule activators of the rat pregnane X receptor (rPXR) signaling pathway (AID 651751; call rule not given here; further: 0% is about no effect); conditions: rPXR reporter cells, luciferase (One-Glo), 24 h
[19] = qHTS assay for small molecule activators of the human pregnane X receptor (PXR) signaling pathway (AID 720659; call rule not given here; further: 0% is about no effect); conditions: DPX-2 HepG2 CYP3A4-luciferase, 24 h; series mostly up to 92.3 µM
[20] = molecular target: Peroxisome proliferator-activated receptor gamma (Homo sapiens) (UniProt P37231); assay: qHTS assay for small molecule antagonists of peroxisome proliferator-activated receptor gamma signaling (AID 588537; active means well fitted inhibition curve with a large enough effect in the signal ratio, with a control signal flat, not every such curve was filed as active; the % refers to the signal ratio;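 further: reporter cells co-stimulated with 50 nM rosiglitazone agonist during compound treatment; % of control where 0% means no effect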); conditions: HEK293 PPARg-UAS-bla, beta-lactamase ratio, antagonist mode; series mostly up to 76.8 µM
Outline: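 We seeded GeneBLAzer HEK293 reporter cells at 3000 per well, allowed 6-6.5 h attachment at 37 C, then co-treated with test compound titrations and 50 nM rosiglitazone overnight (16 h). Inhibition was quantified from 460/530 nm emission ratios.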

Sequence of Retinoic acid receptor RXR-alpha (Homo sapiens) (P19793 whole entry, looked up): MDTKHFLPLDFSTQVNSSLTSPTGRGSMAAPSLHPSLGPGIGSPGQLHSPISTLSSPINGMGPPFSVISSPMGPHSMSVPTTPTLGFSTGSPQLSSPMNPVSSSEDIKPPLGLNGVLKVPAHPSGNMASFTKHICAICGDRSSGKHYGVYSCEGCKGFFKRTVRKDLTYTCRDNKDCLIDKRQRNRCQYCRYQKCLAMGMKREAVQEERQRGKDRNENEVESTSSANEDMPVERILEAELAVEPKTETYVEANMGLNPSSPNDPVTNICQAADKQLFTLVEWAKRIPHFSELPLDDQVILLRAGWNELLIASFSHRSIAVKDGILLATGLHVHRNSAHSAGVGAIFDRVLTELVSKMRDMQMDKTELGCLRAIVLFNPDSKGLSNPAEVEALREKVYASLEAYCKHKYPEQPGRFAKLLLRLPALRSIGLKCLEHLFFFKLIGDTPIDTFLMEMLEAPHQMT
Sequence of Thyroid hormone receptor beta (Homo sapiens) (P10828 whole entry, looked up): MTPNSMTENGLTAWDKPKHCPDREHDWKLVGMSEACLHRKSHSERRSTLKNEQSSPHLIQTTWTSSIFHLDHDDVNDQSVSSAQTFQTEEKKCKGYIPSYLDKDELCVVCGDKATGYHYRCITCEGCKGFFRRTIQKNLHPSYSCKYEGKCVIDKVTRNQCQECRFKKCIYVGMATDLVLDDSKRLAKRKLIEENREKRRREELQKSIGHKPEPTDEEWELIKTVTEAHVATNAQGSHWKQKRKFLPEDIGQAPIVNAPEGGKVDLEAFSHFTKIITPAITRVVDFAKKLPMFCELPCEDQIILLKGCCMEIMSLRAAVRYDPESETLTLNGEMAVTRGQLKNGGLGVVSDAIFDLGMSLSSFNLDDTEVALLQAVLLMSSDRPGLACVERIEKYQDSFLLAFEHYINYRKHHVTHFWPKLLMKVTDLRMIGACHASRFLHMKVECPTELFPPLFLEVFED
Sequence of Peroxisome proliferator-activated receptor alpha (Homo sapiens) (Q07869 whole entry, looked up): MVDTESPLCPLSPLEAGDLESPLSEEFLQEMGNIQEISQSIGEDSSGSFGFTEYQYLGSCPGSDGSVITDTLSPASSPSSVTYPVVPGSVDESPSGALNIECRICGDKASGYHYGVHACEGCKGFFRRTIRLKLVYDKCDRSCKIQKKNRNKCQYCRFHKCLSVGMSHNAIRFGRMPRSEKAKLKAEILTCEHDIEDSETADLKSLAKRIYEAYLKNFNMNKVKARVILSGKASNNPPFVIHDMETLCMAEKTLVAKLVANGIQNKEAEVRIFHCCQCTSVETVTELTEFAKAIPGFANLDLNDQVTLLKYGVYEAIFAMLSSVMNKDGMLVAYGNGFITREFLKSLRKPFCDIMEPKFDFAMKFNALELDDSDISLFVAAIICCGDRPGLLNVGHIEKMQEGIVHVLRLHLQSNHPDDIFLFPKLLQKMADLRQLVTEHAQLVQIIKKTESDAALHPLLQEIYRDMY
Sequence of Glucocorticoid receptor (Homo sapiens) (P04150 whole entry, looked up): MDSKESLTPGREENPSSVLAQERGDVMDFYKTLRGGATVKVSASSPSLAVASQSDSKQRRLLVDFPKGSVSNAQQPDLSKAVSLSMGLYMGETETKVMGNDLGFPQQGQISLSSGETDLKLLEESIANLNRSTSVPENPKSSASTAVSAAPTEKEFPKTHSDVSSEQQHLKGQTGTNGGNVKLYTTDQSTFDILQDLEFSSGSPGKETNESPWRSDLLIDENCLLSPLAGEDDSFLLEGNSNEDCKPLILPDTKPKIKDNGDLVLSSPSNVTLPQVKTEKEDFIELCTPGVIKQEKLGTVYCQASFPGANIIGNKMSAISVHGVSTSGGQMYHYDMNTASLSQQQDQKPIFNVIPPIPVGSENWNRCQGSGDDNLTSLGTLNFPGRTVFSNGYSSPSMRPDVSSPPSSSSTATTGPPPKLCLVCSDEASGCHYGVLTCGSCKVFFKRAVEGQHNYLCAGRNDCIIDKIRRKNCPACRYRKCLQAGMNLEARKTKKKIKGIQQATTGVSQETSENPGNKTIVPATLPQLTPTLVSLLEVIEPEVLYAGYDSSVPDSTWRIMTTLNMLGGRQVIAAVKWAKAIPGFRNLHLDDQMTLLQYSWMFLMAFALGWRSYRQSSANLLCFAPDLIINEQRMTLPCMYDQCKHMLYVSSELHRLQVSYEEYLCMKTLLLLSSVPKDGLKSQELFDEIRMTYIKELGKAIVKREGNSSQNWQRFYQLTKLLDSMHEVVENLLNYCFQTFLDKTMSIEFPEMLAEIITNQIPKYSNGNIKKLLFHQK
Sequence of Nuclear receptor subfamily 1 group I member 2 (Rattus norvegicus) (Q9R1A7 whole entry, looked up): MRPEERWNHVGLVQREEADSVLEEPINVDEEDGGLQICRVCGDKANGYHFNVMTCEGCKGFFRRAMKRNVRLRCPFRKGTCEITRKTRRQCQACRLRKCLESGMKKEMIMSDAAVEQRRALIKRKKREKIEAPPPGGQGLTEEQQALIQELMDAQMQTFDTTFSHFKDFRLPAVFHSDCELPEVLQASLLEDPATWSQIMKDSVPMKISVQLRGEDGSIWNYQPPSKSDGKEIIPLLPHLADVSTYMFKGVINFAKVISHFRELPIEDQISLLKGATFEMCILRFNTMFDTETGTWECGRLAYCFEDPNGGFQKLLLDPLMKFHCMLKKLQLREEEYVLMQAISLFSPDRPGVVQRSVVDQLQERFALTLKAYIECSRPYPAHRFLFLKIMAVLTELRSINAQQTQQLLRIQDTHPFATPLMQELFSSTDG
Sequence of Peroxisome proliferator-activated receptor gamma (Homo sapiens) (P37231 whole entry, looked up): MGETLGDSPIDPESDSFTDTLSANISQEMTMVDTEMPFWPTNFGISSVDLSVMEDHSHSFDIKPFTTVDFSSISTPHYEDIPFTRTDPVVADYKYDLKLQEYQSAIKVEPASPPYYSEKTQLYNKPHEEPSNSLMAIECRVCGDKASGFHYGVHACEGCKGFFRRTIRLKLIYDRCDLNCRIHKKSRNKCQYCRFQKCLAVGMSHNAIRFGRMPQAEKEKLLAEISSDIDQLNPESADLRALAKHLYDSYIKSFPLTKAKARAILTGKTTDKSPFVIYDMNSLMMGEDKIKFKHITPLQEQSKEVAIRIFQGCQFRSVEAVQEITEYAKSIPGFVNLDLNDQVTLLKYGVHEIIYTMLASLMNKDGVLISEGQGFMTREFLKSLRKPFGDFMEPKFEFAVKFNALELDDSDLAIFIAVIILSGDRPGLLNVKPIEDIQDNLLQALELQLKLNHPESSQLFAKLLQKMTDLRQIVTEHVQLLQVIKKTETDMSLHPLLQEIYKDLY

CC1COCc2cc3c(cc21)C(C)(C)C(C)C3(C)C (stereo unspecified)
inactive: activation [1] 13.9% | outcome [3] | Potency [5] | Potency [6] | max response [8] 0.528% | activity change % (negative = inhibition) [9] 0.269% | activation [10] -1.06% | activation [11] 1.51% | activation [12] 1.13% | max response [13] 7.58% | Potency [14] | max response [15] -2.78% | max response [16] -3.83% | Potency [17] | max response [18] 3.75%
-11.9%: max response [4]
-17.6%: max response [7]
-16.1%: max response [2]

CC(=O)OC1CCC(C(C)(C)C)CC1 (stereo unspecified)
inactive: activation [1] -9.53% | Potency [5] | Potency [6] | max response [8] -6.71% | activity change % (negative = inhibition) [9] 5.89% | activation [10] -2.06% | activation [12] 3.13% | max response [13] -0.283% | Potency [14] | max response [15] 0.584% | max response [16] -10.3% | Potency [17] | max response [18] 4.95% | outcome [19]
-2.86%: max response [4]
-1.04%: max response [7]
-10.4%: max response [2]

C[Si]1(C)N[Si](C)(C)N[Si](C)(C)N1
-6.42%: max response [4]
-13.1%: max response [7]
inactive: outcome [3] | Potency [20] | Potency [5] | Potency [6] | max response [8] -7.51% | activity change % (negative = inhibition) [9] 17.9% | activation [10] -5.2% | activation [11] -2.89% | max response [13] -0.733% | Potency [14] | max response [15] -8.08% | max response [16] -3.76% | Potency [17] | max response [18] 1.59% | outcome [19]

CC(C)(C)c1n[nH]c(=O)n(N)c1=O
inactive: activation [1] 14.6% | outcome [3] | Potency [20] | Potency [5] | Potency [6] | activity change % (negative = inhibition) [9] 0.427% | activation [10] 1.96% | activation [11] 0.103% | activation [12] -0.927% | max response [13] 0.89% | Potency [14] | max response [15] -8.89% | max response [16] -15.1% | Potency [17] | max response [18] 8.96% | outcome [19]
-20%: max response [4]
-9.84%: max response [2]
-5.34%: max response [7]
